In the supplement of paper PMC6555819:

system: VDR:RXRa (NR concentration 270 nM, RXRa partner concentration 90 nM); assay: PBM binding z-score (relative to random genomic background probes); higher = stronger binding; sequences stand for … in GC…GCGATTGACAGCGTAGAATGAAGG
Summary of the method: (§1)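 On custom Agilent 4×180K arrays, double-stranded probes with 34-nt variable regions carried direct-repeat seeds, single-nucleotide variants, half-site ablations or random human genomic background. Ligand-free nuclear receptor dimers were applied for 1 h, and binding was read with antibodies against each partner (one per run). Binding z-scores come from regression-normalized fluorescence, with the random background probes as reference.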

Sequence	PBM binding z-score
GCAGACAGGTGAAACGCAGGTAGCTCAGGGTGGC	-0.649
AGAATGAGGTTAGGATCAGGGAAACAGAATACAT	0.51
CAAACTAGGTCACCGGAAGGTCACAGTCCGCATG	5.64
TGAATCAGGTTAAAGATCAGGGAACGTGGCGTCG	0.238
ATCGAAAGGTCGAGGTGAGTAAAGAGAAAGGGAA	2.25
GCATATAGGTAATACCAGGTGAAAGTCCGATTGT	-0.00851
CCGACTGGGGCAGAAAGGTAACCATACCATCCGG	-0.526
TCTTGTAGATCAACAGGAGGTTAAGAAAGATCGA	0.453
GCTGCTAGGTCAACTAATGGTCAGCTAAAGCTCG	1.35
GCGACTGGGGCAAGGCAGGTTACCATAAGGTTGG	-0.166
ATATGTAGGTTAACGGGTCATTCAGTTTGCGCAT	5.16
GCTCGGAGAACAAGGTCAGAGCTTTGTCCGTAGA	1.5
CCTTACGGGTCCCGAGGTTATAGCACGACGAGCG	0.198
CCTTACGGGTCACGAGGTTATATCACGACGAGCG	5.38
GATCGGAGGACAAGGTCAGAGCTTTGTCCGTAGA	1.44
ATATGTAGGTTACATACGGGTCATTCAGGCTATG	4.14
GCAAACAGGTGAAACGCAGGTAACTCAGGGTGGC	-0.424
TCTTGTAGATCAACAGGAGGTCAAGAAAGATCGA	3.14
TGAATGAGGTTAAAGATCAGGAAACGTGGCGTCG	1.95
GCTGCTATGTCAACTGATGGTCAGCTAAAGCTCG	-0.38

Sequence	PBM binding z-score
TAGCCTAGTTCAGATCGGGCCAGTATACGCTATA	-0.0916
TCTTGTAGATCACCAGGAGGTTAAGAAAGATCGA	0.799
TGAATGAGGTTAAAGATCAGGGATCGTGGCGTCG	1.85
TAGCCTAGGTCAGATCTGGCCAGTATACGCTATA	0.166
TAGCCTAGGTCATGGGCCACTATACCACGCGAAC	2.22
GCTGCTAGGTCAACTGATGGACAGCTAAAGCTCG	1.27
CGTCCAAGGTCATAGGACGTCAGTGAAGACAGAT	4.13
CGTGCAAGGTCAAGGTCAGTGAAAGAGACTCGAA	4.83
ACTTACGGGTCAACGTGGTTATAGCACGCGTATA	4.96
ACTAGCAGGCCAACGGTCACTCAAGATTAGTCCG	-0.505
ATCGAAAGGTCGTAGGTGAGTATACCCACCCGAA	3.47
CCAACTGGGCCATCAGGTCATTGATATCAACGTT	1.98
CGTCCAAGGTCATAGGCGGTCAGTGAAGACAGAT	4.7
CCGACTAGGTTATGGGGCATTCAGGCAACGGTGA	-0.337
TTACCAAGGTGGAAGGTCGTTGATGCACGCCTTG	0.464
CGTACAAGGTCAGCAGGTCAGTGAAAGCGACGTG	4.16
CCTACTGGGCCATAAAGGTCATTGATGCCGATAA	4.93
ATCGAAAGGTCGAAGGTGAGTAAACCCACCCGAA	2.84
AGTCAAAATTCAGGACGAGGTAACGTAAAGCACG	-0.107
GATACATGGTCAGCTAGAGGCCAGAGTATGGAAA	-0.32

system: VDR homodimer (NR concentration 270 nM); assay: as above
Summary of the method: as §1

Sequence	PBM binding z-score
GCAGACAGGTGAAACGCAGGTAGCTCAGGGTGGC	-0.785
AGAATGAGGTTAGGATCAGGGAAACAGAATACAT	0.389
CAAACTAGGTCACCGGAAGGTCACAGTCCGCATG	3.04
TGAATCAGGTTAAAGATCAGGGAACGTGGCGTCG	-0.0211
ATCGAAAGGTCGAGGTGAGTAAAGAGAAAGGGAA	0.357
GCATATAGGTAATACCAGGTGAAAGTCCGATTGT	-0.0397
CCGACTGGGGCAGAAAGGTAACCATACCATCCGG	-0.291
TCTTGTAGATCAACAGGAGGTTAAGAAAGATCGA	-0.387
GCTGCTAGGTCAACTAATGGTCAGCTAAAGCTCG	-0.0577
GCGACTGGGGCAAGGCAGGTTACCATAAGGTTGG	-0.42
ATATGTAGGTTAACGGGTCATTCAGTTTGCGCAT	2.56
GCTCGGAGAACAAGGTCAGAGCTTTGTCCGTAGA	0.151
CCTTACGGGTCCCGAGGTTATAGCACGACGAGCG	0.162
CCTTACGGGTCACGAGGTTATATCACGACGAGCG	2.09
GATCGGAGGACAAGGTCAGAGCTTTGTCCGTAGA	0.466
ATATGTAGGTTACATACGGGTCATTCAGGCTATG	2.29
GCAAACAGGTGAAACGCAGGTAACTCAGGGTGGC	-0.658
TCTTGTAGATCAACAGGAGGTCAAGAAAGATCGA	0.803
TGAATGAGGTTAAAGATCAGGAAACGTGGCGTCG	0.62
GCTGCTATGTCAACTGATGGTCAGCTAAAGCTCG	-0.702

Sequence	PBM binding z-score
TAGCCTAGTTCAGATCGGGCCAGTATACGCTATA	0.117
TCTTGTAGATCACCAGGAGGTTAAGAAAGATCGA	0.109
TGAATGAGGTTAAAGATCAGGGATCGTGGCGTCG	-0.0606
TAGCCTAGGTCAGATCTGGCCAGTATACGCTATA	-0.751
TAGCCTAGGTCATGGGCCACTATACCACGCGAAC	0.754
GCTGCTAGGTCAACTGATGGACAGCTAAAGCTCG	-0.122
CGTCCAAGGTCATAGGACGTCAGTGAAGACAGAT	3.01
CGTGCAAGGTCAAGGTCAGTGAAAGAGACTCGAA	3.35
ACTTACGGGTCAACGTGGTTATAGCACGCGTATA	1.18
ACTAGCAGGCCAACGGTCACTCAAGATTAGTCCG	-0.593
ATCGAAAGGTCGTAGGTGAGTATACCCACCCGAA	1.21
CCAACTGGGCCATCAGGTCATTGATATCAACGTT	2.04
CGTCCAAGGTCATAGGCGGTCAGTGAAGACAGAT	3.22
CCGACTAGGTTATGGGGCATTCAGGCAACGGTGA	0.126
TTACCAAGGTGGAAGGTCGTTGATGCACGCCTTG	0.895
CGTACAAGGTCAGCAGGTCAGTGAAAGCGACGTG	1.68
CCTACTGGGCCATAAAGGTCATTGATGCCGATAA	2.92
ATCGAAAGGTCGAAGGTGAGTAAACCCACCCGAA	1.17
AGTCAAAATTCAGGACGAGGTAACGTAAAGCACG	0.0292
GATACATGGTCAGCTAGAGGCCAGAGTATGGAAA	-0.418
